# Assay results reported in PubChem BioAssay (NCATS).
# Records with an inconclusive call do not appear. Where a call stands in place of a potency, no number is given. Calls of active or inactive are those of the source. Calls follow the shape of the dose curve; as a rule, active = well fitted inhibition curve with a large enough effect; inconclusive = small, poorly fitted or top-dose-only effect; inactive = no such curve, though single readings can be large or run the other way.
# System: Zika virus NS2B-NS3 protease (linked construct)
# Assay: Primary screen NINDS Rhodamine qHTS for Zika virus inhibitors (AID 1347160); also: nearly all actives have a fitted effect of over 55% in size
# Settings: purified NS2B-NS3 protease, Rhodamine110 substrate fluorescence; series mostly up to 57.1 µM
# How it was run: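 Rhodamine110-peptide cleavage (1.5 µM substrate) by 25 nM linked NS2B-NS3 enzyme at pH 8.0 (Tris, Tween 20), after 15 min RT preincubation with compounds; 15-min fluorescence change normalized to controls and Hill-fitted.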
# Potency is read from the fitted curve at half-maximal effect.
row,Structure (SMILES),Potency
1,Clc1cccc(COc2cncc(N3CCNCC3)n2)c1,inactive
2,COC(=O)c1ccnc(-c2cc(C(=O)Nc3ccc(C4(N)CC4)cc3)ccn2)c1,inactive
3,C=C1C(=O)OC2CC(C)C(CCC(C)O)=CCC12 (centres undefined),inactive
4,CC(C)Nc1nc(Nc2ccccc2)nc(-c2ccccc2)n1,inactive
5,C[C@H]1CC[C@@]2(OC1)O[C@H]1CC3C4CC[C@H]5C[C@@H](O)CC[C@]5(C)C4=CC(=O)[C@]3(C)[C@H]1[C@@H]2C (some centres undefined),inactive
6,O=[N+]([O-])c1ccc(Oc2ccc3c(c2)CCC(c2ccccc2)O3)nc1 (centres undefined),inactive
7,O=C(Nc1ccc(N2C(=O)[C@@H]3[C@H](C2=O)[C@@H]2C=C[C@H]3C2)c(Cl)c1)c1ccccn1,inactive
8,Cc1cc(F)ccc1[C@H]1C[C@@H](N2CCN3C(=O)CC[C@H]3C2)CCN1C(=O)N(C)[C@H](C)c1cc(C(F)(F)F)cc(C(F)(F)F)c1,inactive
9,Cc1nnc(C[C@@H]2C=C(c3ccc(Cl)cc3)c3ccccc3-n3c(C)nnc32)o1,inactive
10,C=CC(=O)N1CCC[C@@H](n2nc(-c3cccc(C(=O)Nc4ccc(C(C)C)c(C)c4)c3)c3c(N)ncnc32)C1,inactive
11,C=C1/C(=C/C=C2\CCC[C@]3(C)[C@@H]([C@@H](C)OCCC(O)(CC)CC)CC[C@@H]23)C[C@@H](O)C[C@@H]1O,inactive
12,FC(F)(F)c1ccccc1-c1cc(C(F)(F)F)c2nc(C3=NOC4(CCCCC4)C3)[nH]c2c1,inactive
13,O=C(Nc1ncc([N+](=O)[O-])s1)c1ccccc1O,22.4 µM (active)
14,CC1(C(=O)Nc2ccc(F)nc2)CCCN1c1nc(Nc2cc(C3CC3)[nH]n2)c2cccn2n1 (centres undefined),inactive
